Assay outcomes from PubChem.
POLI inh: inhibitors of human DNA polymerase iota; AID 588590; Potency, µM (top dose mostly 115 µM), inactives show at the highest dose activity, negative = inhibition, actives largely listed as inhibitors; Pol iota fluorescent replication assay, 10 min; 390,000 compounds, 1% hits; Q9UNA4
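Fluorescent replication assay read twice, at 0 min and 10 min after adding 50 nM (final) substrate. Enzyme (10 nM) and compounds were first incubated 15 min at room temperature; enzyme-free buffer wells were negative controls.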
Pol eta inh-1: inhibitors of human DNA polymerase eta | Q9Y253 | recombinant Pol eta, fluorescent DNA replication assay | Potency, µM (titrated, usually from 114 µM), inactives show at the top dose activity change, negative = inhibition, most hits filed as inhibitors | 390,000 compounds, 1.2% hits; further: on the % scale 0 is the no-effect control and ±100 the full control effect
Target sequence (Q9Y253 whole entry, looked up): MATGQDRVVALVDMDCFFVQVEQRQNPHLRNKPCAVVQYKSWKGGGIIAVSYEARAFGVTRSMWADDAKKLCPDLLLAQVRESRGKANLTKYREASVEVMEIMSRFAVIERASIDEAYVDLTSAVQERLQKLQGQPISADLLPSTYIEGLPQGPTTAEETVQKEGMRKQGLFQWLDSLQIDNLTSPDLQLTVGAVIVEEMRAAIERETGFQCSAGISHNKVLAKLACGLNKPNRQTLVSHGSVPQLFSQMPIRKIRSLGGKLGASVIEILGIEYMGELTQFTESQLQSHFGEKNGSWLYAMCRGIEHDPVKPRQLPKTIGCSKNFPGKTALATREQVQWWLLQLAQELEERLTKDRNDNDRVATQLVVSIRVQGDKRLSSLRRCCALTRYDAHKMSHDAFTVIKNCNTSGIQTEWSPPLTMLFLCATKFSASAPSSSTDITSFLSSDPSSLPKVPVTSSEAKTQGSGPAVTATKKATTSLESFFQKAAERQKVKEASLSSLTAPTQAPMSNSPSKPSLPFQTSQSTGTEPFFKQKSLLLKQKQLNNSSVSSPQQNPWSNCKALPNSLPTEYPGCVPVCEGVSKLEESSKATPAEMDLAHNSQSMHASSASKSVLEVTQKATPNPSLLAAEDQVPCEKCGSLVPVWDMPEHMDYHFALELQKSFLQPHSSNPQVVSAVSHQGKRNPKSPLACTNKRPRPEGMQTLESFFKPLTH
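Fluorescent replication assay: 50 nM final substrate added after a 15 min room-temperature compound preincubation with 10 nM enzyme. Signal taken at 0 min and again at 10 min.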
POLB inh: inhibitors of human DNA polymerase beta. P06746. Pol beta primer extension/strand displacement, fluorescence kinetic. Potency, µM (titrated, usually from 114 µM), for the others: at the highest dose activity change, negative = inhibition, most hits filed as inhibitors. AID 485314. 340,000 compounds, 1.3% hits; further: on the % scale 0 is the no-effect control and ±100 the full control effect
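Pol beta (10 nM) was preincubated with compound for 15 min at room temperature. The reaction was then started with 50 nM substrate and read immediately and after a further 10 min at room temperature.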
Pol kappa inh-1: DNA polymerase kappa (human) inhibition. Q9UBT6. purified Pol kappa, fluorescent DNA synthesis assay, 10 min. Potency, µM (series often up to 107 µM), without a hit: at the highest dose activity, negative = inhibition, most hits filed as inhibitors. 400,000 compounds, 0.53% hits. AID 588579; further: on the % scale 0 is the no-effect control and ±100 the full control effect
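Enzyme at 10 nM met test compounds for 15 min at room temperature. Substrate addition (50 nM final) began the reaction, which was monitored by fluorescence at 0 and 10 min.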
L3MBTL1 block: inhibitors of human L3MBTL1 | Q9Y468 | AlphaScreen L3MBTL1–H3K9me1 peptide binding | Potency, µM (highest dose often 57.1 µM), inactives show at the top dose activity, negative = inhibition, hits mostly inhibitors | 230,000 compounds, 0.66% hits | AID 485360; further: on the % scale 0 is the no-effect control and ±100 the full control effect; nearly all actives have a fitted effect of over 60% in size
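First, the protein-peptide complex forms for 30 min at room temperature (L3MBTL1 50 nM, biotinylated H3K9me1 peptide 75 nM). Next, compounds are pin-transferred and incubated 30 min. Finally, AlphaScreen beads are added and read after 30 min.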
WRN helicase inh: inhibitors of human WRN helicase | Potency, µM (series often up to 114 µM), inactives show top-dose activity change, negative = inhibition, most hits filed as inhibitors | WRN helicase unwinding, fluorescent forked duplex, kinetic | 360,000 compounds, 0.46% hits | Q14191; further: on the % scale 0 is the no-effect control and ±100 the full control effect; nearly all actives have a fitted effect of over 55% in size
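WRN at 20 nM final was preincubated with compound for 15 min at room temperature; reaction started with 100 nM forked duplex oligonucleotide carrying fluorophore and quencher plus 2 mM ATP (final). Unwinding followed kinetically by red fluorescence (ex 525/em 598 nm).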
PGK validate: validation of Trypanosoma brucei phosphoglycerate kinase inhibitors; AID 686980; shares compounds with Pol kappa inh-1; Potency, µM (series often up to 57.5 µM), inactives show at the top dose activity change, negative = inhibition, most hits filed as inhibitors; 500 compounds, 79% hits; TbPGK coupled GAPDH assay, Kinase-Glo luminescence; further: on the % scale 0 is the no-effect control and ±100 the full control effect; nearly all actives have a fitted effect of over 65% in size
POLI cherry-pick: Confirm cherry-picked inhibitors of human polymerase iota | 1,500 compounds, 77% hits | AID 720496 | Pol iota primer extension, TAMRA/BHQ fluorescence | Potency, µM, actives largely listed as inhibitors | shares compounds with Pol kappa inh-1
Pol kappa inh-2: Pol kappa (human) inhibition, cherry-pick confirmation | shares compounds with Pol eta inh-1 | purified Pol-kappa, fluorescent strand-displacement substrate | Potency, µM, usual class: inhibitors | 920 compounds, 76% hits
Pol eta inh-2: confirmation of human DNA polymerase eta inhibitors; shares compounds with Pol eta inh-1; Pol eta primer extension, TAMRA/BHQ fluorescence, 10 min; Potency, µM, usual class: inhibitors; 2,600 compounds, 64% hits; AID 720502
The depositor's hits bear a star; ? = inconclusive; . = no result given; [ ] = remark or other dose. The list is not random: actives were taken first. Their share in the collection is about 2.5%. The call rests on the fitted dose curve; in most records, active means well fitted curve in the direction sought with a large enough effect; inconclusive means small, poorly fitted or top-dose-only effect, or another doubt; inactive means no such curve, though single readings can be large; an effect the other way counts as inactive or inconclusive. Potency means the concentration at half of the fitted maximal effect.

SMILES	POLI inh	Pol eta inh-1	POLB inh	Pol kappa inh-1	L3MBTL1 block	WRN helicase inh	POLI cherry-pick	Pol kappa inh-2	Pol eta inh-2	others
CCC(Sc1nc2ccsc2c(=O)n1Cc1ccc(C(=O)O)cc1)C(=O)Nc1cc(Cl)ccc1C (stereo not given)	.	?	.	.	.	4%	67*	67*	.
Cc1nc(NC(=O)CSc2nnc(C)n2CC2CCCO2)sc1C (stereo not given)	10%	3%	0%	-5%	.	8%	.	.	.
COc1ccc(CCC(=O)O)c(O)c1	?	32µM*	40µM*	71µM*	.	-13%	75*	.	67*
COc1cccc(C2Nc3c(F)cc(Br)cc3C3C=CCC32)c1OC (stereo not given)	4%	-7%	-15%	-6%	11%	-6%	.	.	.
O=C(Nc1ccc(N2CCCCC2)cc1)c1ccc([N+](=O)[O-])o1	40µM*	50µM*	40µM*	?	.	-7%[11.6 µM]	34*	.	60*
COc1ccc(C)cc1S(=O)(=O)Nc1ccc(F)c(Cl)c1	2%	-10%	-2%	-3%	22%	-2%	.	.	.
Cc1nc(-c2ccc(C(=O)N3CCOCC3)cc2)cs1	13%	-18%	-2%	-6%	12%	3%	.	.	.
NS(=O)(=O)c1ccc(NC(=O)/C=C/c2ccc(S(=O)(=O)NCc3ccco3)cc2)cc1	3%	-7%	2%	-14%	.	-5%	.	.	.
O=C(O)CCC(=O)Nc1ccccc1N1CCOCC1	11%	-4%	0%	0%	.	3%	.	.	.
NS(=O)(=O)c1ccc(NC(=S)NC(=O)c2ccc(Br)o2)cc1	63%	-2%	?	-11%	-1%	9%[57.1 µM]	.	.	.
C=CCc1cccc2cc(C(=O)Nc3ccc(CC(=O)O)cc3)c(=O)oc12	?	35µM*	22µM*	?	-10%	-8%[11.6 µM]	?	.	67*
COc1ccc(OC)c([N+](=O)[O-])c1C(N)=O	18µM*	50µM*	6.3µM*	?	?	?	21*	.	30*
O=C(O)c1cccc(N2C(=O)c3ccc4c5c(ccc(c35)C2=O)C(=O)N(c2cccc(C(=O)O)c2)C4=O)c1	?	?	?	-10%	.	-5%[11.6 µM]	.	.	.
N#C/C(=C\c1ccc(OCc2ccc(Cl)cc2)cc1)C(=O)Nc1cccc(C(=O)O)c1	?	?	32µM*	-8%	.	?	42*	.	76*
O=c1c(O)cccc2cc(O)c(O)c(O)c12	?	-98%	0.16µM*	0.89µM*	0.56µM*	4µM*	27*	24*	19*	PGK validate=0.26µM*
CC(C)(Sc1ccc(CCN(CCCCC2CCCCC2)C(=O)NC2CCCCC2)cc1)C(=O)O	36%	89µM*	?	?	0%	-5%	42*	19*	19*
NC1=NC[C@@H](CC2CCCCC2)N1CCc1cc(C(F)(F)F)cc(C(F)(F)F)c1	-1%	-12%	.	-5%	2%	-13%	.	.	.
COc1ccc(OC)c(N/C=C/C(=O)c2ccccc2)c1	0%	1%	21%	-11%	0%	-4%	.	.	.	PGK validate=18µM*
CCCCCC1C(=O)CCC1CC(=O)O (stereo not given)	.	.	.	-3%[60.1 µM]	.	.	.	.	.
CN1\C(=C/C=C/C=C/C=[N+](C)C)C(C)(C)c2ccccc21	18µM*	40µM*	16µM*	50µM*	?	4.2µM*	38*	38*	34*
O=C(O)CSc1nc2ccc(NC(=O)COc3ccc(Cl)cc3)cc2s1	79µM*	11µM*	25µM*	?	.	.	67*	.	30*
CC(=O)c1cccc(NC(=O)CSc2ccc(-c3ccco3)nn2)c1	22µM*	?	50µM*	?	.	?	?	.	?
CCN(c1ccccc1)S(=O)(=O)c1cc(C(=O)O)ccc1C	?	13µM*	13µM*	-30%	?	-31%[11.6 µM]	7.5*	5.3*	9.5*
O=C(COC(=O)c1ccc(F)cc1Cl)NCc1ccco1	22µM*	40µM*	.	?	?	-12%[11.6 µM]	60*	.	?
COC(=O)c1ccccc1NC(=O)C1CC(=O)N(C2CCCCC2)C1 (stereo not given)	-4%	-13%	4%	-2%	-6%	2%	.	.	.
SMILES	POLI inh	Pol eta inh-1	POLB inh	Pol kappa inh-1	L3MBTL1 block	WRN helicase inh	POLI cherry-pick	Pol kappa inh-2	Pol eta inh-2	others
COc1c(-c2ccc(O)c(O)c2)oc2cc(O)cc(O)c2c1=O	?	8.9µM*	4.5µM*	14µM*	.	32µM*	42*	.	24*
Cc1ccc(-c2cc(C(=O)NN3CCOCC3)c3cc(Br)ccc3n2)o1	13%	0%	?	-13%	-5%	-7%	.	.	.
O=c1cc(-c2ccc(O)cc2)oc2c(O)c(O)c(O)c(O)c12	10µM*	1.6µM*	2.2µM*	10µM*	3.2µM*	7.1µM*	7.5*	4.7*	5.4*	PGK validate=0.92µM*
Oc1ccc(/C=N/Nc2ccc(Cl)nn2)c(O)c1O	?	10µM*	18µM*	?	.	?	17*	.	30*
Cc1cccc(-c2nc(CSCC(=O)NCCc3ccc(Cl)cc3)c(C)o2)c1	-2%	-18%	-2%	-20%	.	.	.	.	.
COc1cccc(NC(=O)CN(C)C(=O)c2cc3c(s2)CCC3)c1	22µM*	3.5µM*	.	32µM*	8.9µM*	?	34*	.	76*
Cc1cc(C)cc(NS(=O)(=O)c2ccc3[nH]cc(C(=O)N4CCc5ccccc54)c(=O)c3c2)c1	?	?	1%	-2%	-2%	-10%	.	.	.
